# Several values for one entry are separate records, joined by “and”; a condition that tells them apart may be missing. Equal values may be shown once. About 1,900 (0.58%) of roughly 330,000 compounds were called active. Inconclusive results (about 4%) are left out. A selection follows. Results with a measured potency or affinity are listed apart. Values without a mark were called inactive. Rule as the data show it: inconclusive = inhibition above about 70% without an active follow-up result; inactive = below that.
# Experiment: M. tuberculosis growth inhibition, HTS (AID 449762);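 also: bacterial growth assessed after seven days of incubation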
# Conditions: M. tuberculosis H37Rv growth inhibition, 7H9 media; at 25 µM; hits give high values
row,Structure (SMILES),inhibition
1,O=C(CN(Cc1ccccc1Cl)C(=O)c1csnn1)NCCc1ccccc1,4.65%
2,Cc1occc1C(=O)Nc1ccccc1C#N,-1.21%
3,CC(C)CCOC(=O)C1[C@H]2C(=O)N(Cc3cccs3)C[C@]23C=C[C@H]1O3 (stereo partly specified),0.09%
4,O=c1c2ccccc2ncn1-c1ccc([N+](=O)[O-])cc1[N+](=O)[O-],4.34%
5,O=[N+]([O-])c1ccccc1-n1cnc2ccccc21,8.38%
6,COc1cc(C(=O)OCC(=O)NCc2ccccc2)cc(NC(=O)c2ccco2)c1OC,6.91%
7,C1=C(c2ccccc2)CCN(c2ncnc3nc[nH]c23)C1,1.26%
8,COc1ccccc1-n1c(N)c(C(N)=O)sc1=S,-2.51%
9,CC(=O)c1ccc(OC(=O)CCc2nc3ccccc3s2)cc1,-3.41%
10,COC(=O)N1CCN(c2ccc(Cl)c(Cl)c2)CC1,-0.8%
11,CCOC(=O)N1CCN(c2ccc(Cl)c(Cl)c2)CC1,-2.84%
12,N#CCCn1cc(C(=O)Nc2ccc(C(=O)O)cc2)c(-c2cc3ccccc3o2)n1,-8.4%
13,CC(C)n1cnc2c(Nc3cccc(Cl)c3)nc(NCCCO)nc21,27%
14,CC(C)C[C@H](CO)Nc1nc(Nc2cccc(Cl)c2)c2ncn(C(C)C)c2n1,62.4%
15,CC(C)(C)n1nnnc1CN1CCSCC1,1.25%
16,COC(=O)c1cc(NC2c3ncccc3C(=O)N2Cc2ccccc2)cc(C(=O)OC)c1 (stereo unspecified),2.2%
17,CCOC(=O)c1nnn(-c2nonc2-c2ccccc2)c1C,7.53%
18,Cc1c(C(=O)O)sc2nc3n(c(=O)c12)CCC(C)CC3 (stereo unspecified),-4.08%
19,CCOC(=O)c1sc2nc3n(c(=O)c2c1C)CCC3,-4.9%
20,COc1ccc(-c2cc(NCCc3ccncc3)n3ncnc3n2)cc1,-2.4%
21,COc1ccc(-c2cc(NCc3ccccn3)n3ncnc3n2)cc1,65.8%
22,COc1ccc(NC(=O)Cn2c(=O)n(-c3ccc(OC)cc3OC)c(=O)c3c(C)c(C)sc32)cc1,-0.67%
23,CC(C)N(CC(N)=O)c1ccc(S(=O)(=O)N2CCCC2)cn1,-5.77%
24,NC(=O)C1CCN(C(=O)COc2ccc3ccc(=O)oc3c2)CC1,-9.39%

row,Structure (SMILES),inhibition
1,CCOC(=O)C1=C(C)Nc2nc(SC)nn2C1c1ccc(C(=O)OC)cc1 (stereo unspecified),-5.54%
2,CCOC(=O)C1=C(C)Nc2nc(SCC)nn2C1c1ccc(OC)cc1 (stereo unspecified),5.22%
3,O=C(NCc1ccccc1)c1nccnc1CO,0.4%
4,CN(C)S(=O)(=O)c1ccc(C(=O)NCc2nnc(SCC(=O)c3ccccc3)o2)cc1,-10.3%
5,COc1cc(O)c(C(CCN2CCCC(C)C2)c2cc(OC)c(OC)c(OC)c2)c(OC)c1 (stereo unspecified),-1.23%
6,O=C(Nc1ccc(-c2nc3ccccc3s2)cc1)c1cc(-n2cnnc2)ccc1Cl,-1.18%
7,Cc1ccc(-c2nc3ccccc3s2)cc1NC(=O)c1cc(-n2cnnc2)ccc1Cl,3.06%
8,Cc1cc(C)c(NC(=O)Cn2ncc3ccccc32)c(C)c1,-0.59%
9,COC(=O)c1ccc(OC(=O)c2cccs2)cc1,19.3%
10,Cc1ccc(N2C(=O)C3CCCN3C2=S)c(C)c1 (stereo unspecified),5.68%
11,Nc1ncc([N+](=O)[O-])cc1S(=O)(=O)c1ccccc1,2.55%
12,NS(=O)(=O)c1ccc(S(=O)(=O)c2ccccc2)nc1,1.3%
13,C#CCNC(=O)C1=C[C@@H](C)C[C@@H](OCc2ccc(CO)cc2)O1,2.19%
14,COc1ccc(-c2cc3nc(-c4ccccc4)cc(N4CCC(O)CC4)n3n2)cc1,8.92%
15,COc1ccc(-c2cc(-n3c(C(F)(F)F)nc4ccccc43)n(CCC#N)n2)cc1,5.23%
16,Cc1ccc(S(=O)(=O)Nc2c(C)n(C)n(-c3ccccc3)c2=O)cc1C(=O)NCc1ccccc1,-5.64%
17,COc1ccc(N=NC2=C(O)CC(C)(C)CC2=O)cc1,-3.64%
18,Cc1nc2ccc(N=NC3=C(O)CC(C)(C)CC3=O)cc2s1,1.45%
19,COc1ccc(CCN2CC(O)=C(c3nc(C)cs3)C2=N)cc1OC,7.01%
20,COc1cccc(OCc2cc(C(=O)NCCN3CCCCC3CO)no2)c1 (stereo unspecified),-19.8%
21,Cc1ccc(NNc2c(C)nc3ccccc3nc2=O)cc1,42.5%
22,Cc1ccc2nc(-c3ccccc3)c(-c3ccccc3)nc2c1,2.44%
23,O=C(Nc1ccc(S(=O)(=O)Nc2ncccn2)cc1)c1ccco1,-1.81%
24,COc1ccc(/C=C2\SC(=O)N(CCNC(=O)Cn3[nH]c(=O)c4ccccc4c3=O)C2=O)cc1,1.03%

row,Structure (SMILES),inhibition
1,COc1ccc(C2SCC(=O)N2c2ccc(C)cc2)cc1 (stereo unspecified),-1.14%
2,O=C(O)C1CC(c2ccccc2)=Nc2ccccc2S1 (stereo unspecified),13.4%
3,COc1ccc(C2CC(c3cccs3)=NN2S(C)(=O)=O)cc1 (stereo unspecified),-0.06%
4,COc1ccc(O)c(C2=Nc3ccccc3N=C(c3cccs3)C2)c1,-0.29%
5,CCC(=O)N1N=C(c2ccccc2)CC1c1ccc([N+](=O)[O-])cc1 (stereo unspecified),2.69%
6,O=C(Nc1ccccc1)N1CCC(O)(c2cccc(C(F)(F)F)c2)CC1,1.21%
7,CCN(CC)CCCN=C1N[C@@H](c2cccc(F)c2)C(C(=O)OC)=C(C)N1Cc1ccccc1,-0.31%
8,CC(C)C(NC(=O)OCc1ccccc1)C(=O)OCC(=O)NCc1ccco1 (stereo unspecified),8.7%
9,Cc1ccc(C(=O)NNC(=O)c2cccc(C)c2)cc1,-4.89%
10,CCOc1ccc(S(=O)(=O)Nc2ncn[nH]2)cc1,1.15%
11,COc1ccc2c(c1)c(C(C)=O)c(C)n2C,4.3%
12,CCOC(=O)c1c(C)n(C)c2ccc(OC(=O)c3ccc([N+](=O)[O-])cc3)cc12,25.7%
13,CC12CCC(=O)N1C(C(=O)N1CCN(c3ccc(C(F)(F)F)cc3[N+](=O)[O-])CC1)CS2 (stereo unspecified),4.09%
14,CC1(c2nnc(-c3ccccc3)o2)CC(c2ccccc2)=NO1 (stereo unspecified),4.65%
15,CC1(c2nnc(-c3ccccc3)o2)CC(c2ccncc2)=NO1 (stereo unspecified),10.1%
16,Cc1nc(C)c(-c2csc(Nc3ccccn3)n2)s1,5.67%
17,O=S(=O)(c1cccc2cccnc12)N1CCN(c2ccccn2)CC1,-2.85%
18,COc1ccc(S(=O)(=O)N2CCN(CC(=O)Nc3ccccc3OC)CC2)cc1,5.95%
19,FC(F)Oc1ccc(NC(=S)Nn2cnnc2)cc1,-3%
20,COc1ccc(CNC(=O)C[C@H]2C(=O)N(c3ccccc3)C[C@@H]2Cc2ccccc2)cc1,0.74%
21,CC1Cc2ccccc2N1C(=O)CSc1nc2ccccc2n1CC(=O)N1CCOCC1 (stereo unspecified),7.22%
22,C=CCNC(=O)c1onc(CSc2ccc(Cl)cc2)c1C(=O)NCC=C,27.7%
23,C=CCNC(=O)c1onc(CSc2ccc(OC)cc2)c1C(=O)O,4.85%
24,CCN(CC)S(=O)(=O)c1ccc(N2CCCC2)c(NC(=O)C2=COCCO2)c1,-7.17%

row,Structure (SMILES),inhibition
1,Cn1c(CSCc2ccc(F)cc2)n[nH]c1=S,-6.48%
2,COC(=O)CCN1CCC(c2cc(-c3cccc(C(F)(F)F)c3)n[nH]2)CC1,5.38%
3,FC(F)(F)c1cccc(-c2cc(C3CCNCC3)[nH]n2)c1,6.36%
4,O=C(CC1C(=O)NCCN1Cc1ccc(F)cc1)NCCCn1cccn1 (stereo unspecified),-1%
5,O=S(=O)(NCCc1cn2ccccc2n1)c1ccc2c(c1)OCCO2,-2.59%
6,Cc1c(C(=O)NCc2ccc(S(N)(=O)=O)cc2)oc2ccc(Cl)cc12,-4.55%
7,COc1cc2nc(Nc3ccc(F)cc3)nc(N)c2cc1OC,23.2%
8,COc1cc2nc(N3CCNCC3)nc(N)c2cc1OC,-16.4%
9,COc1cc2nc(N3CCN(C(=O)c4ccco4)CC3)nc(N)c2cc1OC,-7.62% and 1.49%
10,COc1cc2nc(Nc3cccc(F)c3)nc(N)c2cc1OC,34.9%
11,CCn1c(O)c(N=Nc2cccc(S(=O)(=O)N3CCOCC3)c2)c(=O)n(CC)c1=S,-2.11%
12,O=C(Nc1cccc(C(=O)N2CCCc3ccccc32)c1)c1ccccc1,6.88%
13,COc1ccccc1C(=O)NC(=O)Nc1c(C)cc(C)cc1C,1.95%
14,COc1ccc(-c2nc(-c3ccncc3)no2)c(OC)c1,4.47%
15,COc1ccc(S(=O)(=O)N2CCC(c3cc(-c4cccc5ccccc45)n[nH]3)CC2)cc1,66.5%
16,COc1ccc(S(=O)(=O)Nc2c(F)cccc2F)cc1,6.44%
17,COc1cccc(NS(=O)(=O)c2nc3nc(C)cc(C)n3n2)c1,-2.88%
18,COc1ccc(CNS(=O)(=O)c2cc3c4c(c2)C(C)C(=O)N4CCC3)cc1 (stereo unspecified),-1.95%
19,COc1ccc(CCC(=O)NCCS(=O)(=O)N2CCN(c3ccccc3F)CC2)cc1,9.75%
20,CN1CCCN(C(=O)c2cccc(Br)c2)CC1,-4.86%
21,c1ccc(-c2nc(-c3ccccn3)nc(-c3ccccn3)n2)nc1,14.8%
22,c1ccc(-c2ccccn2)nc1,11.8%
23,c1ccc(-c2nnc(-c3ccccn3)c(-c3ccccn3)n2)nc1,0.73%
24,CC(C)Nc1nc(-c2ccccn2)nc(-c2ccccc2)c1C#N,-1.18%

# Source: PubChem BioAssay AID449762 (Southern Research Specialized Biocontainment Screening …, 2010)
